# A selection: hits, their analogues and other compounds. The true share with any hit is near 3.2%.
# Mtb UGM inh: blocks M. tuberculosis UGM enzyme; inhibition, % at 10 µM; 320,000 tested, 0.06% active; purified UGM, fluorescence polarization probe displacement; in the data active = inhibition above about 10%, passing the limit was not always enough
# Target sequence (P9WIQ1 whole entry, looked up): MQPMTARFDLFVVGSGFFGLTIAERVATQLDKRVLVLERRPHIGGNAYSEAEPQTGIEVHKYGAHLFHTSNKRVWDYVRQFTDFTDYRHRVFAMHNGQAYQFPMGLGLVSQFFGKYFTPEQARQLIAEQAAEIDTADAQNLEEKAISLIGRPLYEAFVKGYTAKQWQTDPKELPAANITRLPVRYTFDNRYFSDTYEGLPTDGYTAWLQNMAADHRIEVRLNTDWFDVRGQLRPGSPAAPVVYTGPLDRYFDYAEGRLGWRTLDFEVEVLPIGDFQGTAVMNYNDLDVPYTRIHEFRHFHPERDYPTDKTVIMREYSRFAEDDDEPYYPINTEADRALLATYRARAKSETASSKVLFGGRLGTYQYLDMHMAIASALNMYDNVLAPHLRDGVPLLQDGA
# Rv3671c inh: inhibitors of M. tuberculosis serine protease Rv3671c; P9WHR9; inhibition, % at 5.96 µM; 320,000 tested, 0.048% active; AID 2606; in the data active = inhibition above about 38%;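 note: extracellular domain of Rv3671c used as enzyme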
# Mtb betalactam: beta-lactam sensitization of Mtb H37Rv | M. tuberculosis H37Rv growth with meropenem, percent inhibition | inhibition, % at 25 µM | 330,000 tested, 0.27% active | AID 434955; call rule not given here;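 note: growth measured after seven days incubation then overnight dye step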
# FBA Mtb inh: inhibitors of M. tuberculosis fructose-bisphosphate aldolase. purified M. tuberculosis FBA, fluorescence read-out. inhibition, % at 1 µM. 360,000 tested, 2.3% active. P9WQA3. AID 588726; in the data active = inhibition above about 27%
# SSB-PriA inh: blocks PriA binding to SSB C-terminal tail; AlphaScreen SSBct-PriA binding, biotinylated peptide; inhibition, % at 33 µM; 430,000 tested, 0.6% active; AID 1272365; in the data active = inhibition mostly above about 37%, no sharp cut-off; inactive = mostly below about 20%
# GDH-TPI counter: counter-screen for M. tuberculosis FBA inhibitors: GDH-TPI coupled enzymes | GDH-TPI coupled enzyme counterscreen, NADH absorbance | inhibition, % at 4.8 µM | 360,000 tested, 1.2% active | AID 588335; in the data active = inhibition above about 30%
# Numbers stand for hits; n = inactive; u = inconclusive; x = no result given; + = active, no number; ! = a repeat was not active.
SMILES,Mtb UGM inh,Rv3671c inh,Mtb betalactam,FBA Mtb inh,SSB-PriA inh,GDH-TPI counter
CCCCc1ccc(NC(=S)Nc2ccc(Nc3ccc(OC)cc3)cc2)cc1,n,n,n,n,84,n
O=C(Cn1cc(C(=O)c2ccco2)c2ccccc21)Nc1ccccc1,n,n,n,n,n,34
Cc1nccc(-c2cccc(NN=C(C#N)C(=O)c3ccccc3)c2)n1,x,x,x,x,n,x
Cc1c(CC(=O)NCCCCCC(=O)O)c(=O)oc2cc3c(cc12)CCC(C)(C)O3,n,x,n,187,n,n
Cc1cccc(-n2ncc3c(=O)n4c(nc32)SCC4CC(=O)Nc2ncccc2C)c1 (centres undefined),x,x,x,x,n,x
Cc1ccccc1-c1c(C)oc2cc(O)ccc2c1=O,n,n,n,+,n,n
CCOC(=O)c1c(NC(=O)C(C)Sc2nc3c(cnn3CCO)c(=O)[nH]2)sc2c1CCCC2 (centres undefined),x,x,x,x,n,x
O=c1[nH]c(=S)n(C2CC2)c(O)c1/C=N/Nc1ccccc1,x,n,n,n,x,n
Cc1cccc(NC(=O)CC(NCC2CCCO2)C(=O)O)c1C (centres undefined),x,x,x,x,n,x
CCCc1cc(NCCCCO)n2c(nc3ccccc32)c1C#N,n,n,u,178,n,n
CCCN1CCCc2cc(CCNC(=O)C(=O)Nc3cc(Cl)ccc3C)ccc21,x,x,x,x,n,x
COc1ccc(-c2sc3ccc(N4CCOCC4)cc3c2C#CC(C)(C)O)cc1,n,n,n,n,n,n
O=C1c2cccnc2-c2ncccc21,n,n,n,n,37!,n
Cc1ccc(NC(=O)CSCC(=O)OCc2cc(=O)oc3cc(O)ccc23)c(C)c1,n,n,n,118.5,n,n
O=C(c1ccoc1)N1CCN(c2cc(-c3ccco3)nc3cc(-c4ccccc4)nn23)CC1,x,x,x,113,x,n
Cc1ccc(CNC(=O)c2ccc3c(c2)NC(=O)CS3)cc1,n,n,n,n,n,n
O=C(CSc1c(-c2ccccc2)[nH]c2ccccc12)NC1CCCCC1,x,x,x,x,n,x
Cc1cc(=O)oc2cc(OC(=O)CCCCCN3C(=O)c4ccccc4C3=O)ccc12,n,n,n,152.9,n,n
COc1ccc(C(=O)c2sc(NC(C)C)nc2N)cc1OC,n,n,n,n,n,37
O=C(CCn1cnc(-c2ccccc2)c1-c1ccccc1)N/N=C\c1ccco1,x,x,x,x,48,x
COc1ccc(N(CCCN2C(=O)c3cccc4cccc(c34)C2=O)C(=O)c2cccs2)cc1,n,n,n,n,n,n
Cn1ccc(C(=O)Nc2nnc(-c3ccno3)o2)n1,x,x,x,x,n,x
CCN(c1ccccc1)S(=O)(=O)c1cc(C(=O)OCC(=O)c2c(N)n(C)c(=O)n(C)c2=O)ccc1C,x,x,x,n,n,n
COc1cc(/C=N/NC(=S)NC2CC3CCC2C3)ccc1O (centres undefined),n,n,n,n,x,52
CN(C)c1ccc(/C=N\NC(=O)c2csnn2)cc1,n,n,n,n,x,41.9
SMILES,Mtb UGM inh,Rv3671c inh,Mtb betalactam,FBA Mtb inh,SSB-PriA inh,GDH-TPI counter
Cn1c(=O)c2c(N3CCCc4ccccc43)ccnc2n(C)c1=O,x,x,x,x,n,x
O=C(Cc1c(F)cccc1Cl)c1ccc(O)cc1O,n,n,n,n,n,34
CC(/C=N/n1cnnc1)=C\c1ccco1,n,n,n,n,x,39
CC(C)n1c(=O)c(C=Nc2ccc(S(N)(=O)=O)cc2)c(O)n(Cc2ccco2)c1=O,n,n,n,n,n,32
COCCn1c(SCC(=O)NCc2ccccc2Cl)nnc1-c1c[nH]c2ccccc12,x,x,x,x,n,x
CN(C)c1cc(N2CCN(C(=O)Nc3ccc(F)c(Cl)c3)CC2)cnn1,x,x,x,x,n,x
O=C(c1ccco1)N(C(=O)N1CCCCC1)c1cccc(Cl)c1,x,x,x,x,n,x
Cc1c(N=C2NN=C(c3c[nH]c4ccccc34)CS2)c(=O)n(-c2ccccc2)n1C,n,n,n,n,n,50.0
O=C(N/N=C/C=C\c1ccco1)c1ccccn1,n,n,n,n,n,35
O=C(Nc1ccc(O)cc1)/C(=C/c1ccco1)NC(=O)c1ccccc1,n,n,n,n,n,39.9
Cc1cc(CCNC(=O)Nc2ccc3c(c2)OCO3)on1,x,x,x,x,n,x
Cc1ccc(CNc2nccn(-c3cccc(Cl)c3C)c2=O)cc1,x,x,x,x,46,x
Cc1cc2c(c(=O)n1C)C(Cc1ccccc1)C(C#N)=C(N)O2 (centres undefined),n,n,n,n,n,n
COc1cnc(SC(C)C)[nH]c1=O,n,n,n,n,n,n
CC(/C=N/Nc1nnc(C)c(=O)[nH]1)=C\c1ccccc1,n,n,n,n,x,31.8
C(=NNc1nc(Nc2ccccc2)nc(Nc2ccccc2)n1)c1ccncc1,x,x,x,x,n,x
CCOC(=O)N/N=C\C=C\c1ccc2c(c1)OCO2,n,n,n,n,x,36.6
O=C(Nc1cccc(-c2nn[nH]n2)c1)c1ccc(Br)s1,n,n,n,n,115.6,n
CN(C)c1ccc(C=Nc2ccccc2C(N)=O)cc1,n,n,n,n,n,38.3
CCOC(=O)c1sc(NC(=O)c2ccc(=O)[nH]c2)nc1C,n,n,n,n,n,31
C=CCN1N=C(/C=C/c2ccc(OC)cc2)CCC1=O,n,n,n,n,n,34
CSc1ccc2nc(Nc3nc4ccc5nc(C)sc5c4s3)sc2c1,x,x,x,x,n,x
CN(C)S(=O)(=O)c1cccc(NC(=S)N/N=C/c2ccc(O)c(O)c2O)c1,x,x,x,n,x,32.1
CCOC(=O)C(=O)Cc1nc2ccccc2s1,n,n,n,n,n,n
CC(O)/C=C/C1OC(=O)CC1Nc1ccc(C=O)cc1 (centres undefined),n,n,n,n,n,34
SMILES,Mtb UGM inh,Rv3671c inh,Mtb betalactam,FBA Mtb inh,SSB-PriA inh,GDH-TPI counter
CN(C)S(=O)(=O)c1cccc(NC(=S)N/N=C/c2ccco2)c1,n,n,n,n,x,52.0
Cc1cc(C)c2c3c(sc2n1)C(c1cccc(F)c1)C(C#N)=C(N)O3 (centres undefined),n,n,n,64,n,n
O=C(N/N=C/c1ccc[nH]1)c1ccncc1,n,n,n,n,x,n
CCOc1ccccc1C(=O)NCCn1ncccc1=O,x,x,x,x,n,x
CC(O)(CNS(=O)(=O)Cc1ccc(C(F)(F)F)cc1)c1cccs1 (centres undefined),x,x,x,x,n,x
CCOC(=O)/C(C#N)=C1/C=CN(c2ccccc2)C=N1,n,n,n,n,n,38.3
O=S(=O)(Nc1ccc(N2CCCS2(=O)=O)cc1)c1ccc2c(c1)OCCO2,x,x,x,x,n,x
O=C(CN1C(=O)S/C(=C\c2ccc(C(=O)O)cc2)C1=O)Nc1ccccc1,n,n,n,n,n,35
CCc1cc2c(=O)[nH]c(N3CCCC3)nc2s1,n,n,n,n,n,n
COc1cccc(OC)c1C(=O)NCCOc1ccc2nnc(-c3ccc(F)cc3)n2n1,x,x,x,x,n,x
COc1ccc(-c2csc(NC(=O)/C=C\c3ccccc3)n2)cc1,x,x,x,x,n,x
Cc1ccc(S(=O)(=O)N=C2C=C(Nc3ccc(O)cc3)C(=O)c3ccccc32)cc1,x,x,x,x,64.5,x
CN1C(=O)C(C)(C)COc2ccc(NC(=O)c3ccc(C(C)(C)C)cc3)cc21,x,x,x,x,n,x

# Screens from PubChem.
